Laboratory results taken from PubChem BioAssay (NCI).
About 83,000 compounds went through this panel and 20% of them were active in at least one assay; those are over-represented in the sample as a whole.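 The endpoint reported here, percent growth, reads 100 for growth as untreated, 0 for no net growth and -100 for all cells dead.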 Active and inactive are the calls of the source. The calls were made as follows: active = growth percent below 10; inactive = the rest.

Assays:
Test in all cases: NCI-60 one-dose screen, 48 h (100 = growth as untreated, 0 = no growth, -100 = all killed)
Settings in all cases: 10 µM
[1] = system: HOP-92 NSCLC
[2] = system: RXF 393 renal
[3] = system: M14 melanoma
[4] = system: SK-MEL-5 melanoma
[5] = system: EKVX NSCLC
[6] = system: UO-31 renal
[7] = system: CCRF-CEM leukemia
[8] = system: T-47D breast
[9] = system: BT-549 breast
[10] = system: MDA-MB-435 melanoma
[11] = system: SW-620 colon
[12] = system: MCF7 breast
[13] = system: HCT-116 colon
[14] = system: HCC-2998 colon
[15] = system: KM12 colon
[16] = system: NCI-H322M lung
[17] = system: NCI-H522 lung
[18] = system: OVCAR-4 ovarian

Measured: growth

Cc1ccc(S(=O)(=O)N2CCN(S(=O)(=O)c3oc(-c4ccccc4)nc3C#N)CC2)cc1
inactive: [1] 93% | [2] 87.6% | [3] 84.8% | [4] 63.7% | [5] 81.7% | [6] 61.7% | [7] 75.7% | [8] 60.8% | [9] 76.1% | [10] 77.6% | [11] 90% | [12] 47.6% | [13] 84.6% | [14] 106% | [15] 82.5%

O=C(Nc1ccc(OCc2ccc(Cl)cc2)cc1)Nc1ccc(Cl)c(C(F)(F)F)c1
inactive: [16] 25.9% | [18] 13.8% | [10] 14.2% | [11] 25.1% | [15] 10.2%
active: [17] -16.7% | [2] -21% | [4] -81.4% | [6] 6.65% | [8] 3.95% | [9] -17% | [12] 1.78% | [13] 3.96% | [14] 3.51%

C#C[C@]1(O)CC[C@H]2[C@@H]3CC=C4c5sc(Nc6cc(C)cc(C)n6)nc5CC[C@]4(C)[C@H]3CC[C@@]21C
active: [1] -22.2% | [17] -79.9% | [2] -40% | [4] -99.7% | [7] 5% | [8] -35.6% | [9] -50.4% | [10] -6.28% | [11] -86.9% | [12] -89.7% | [13] -56.1% | [14] 1.37% | [15] -16.7%

Cc1cc(N=C2NC(=O)/C(=C/c3cc(C(C)(C)C)c(O)c(C(C)(C)C)c3)S2)n[nH]1
inactive: [16] 28.6% | [7] 13% | [11] 15.3% | [14] 22.5% | [15] 17.1%
active: [2] -38.6% | [4] -72.8% | [8] 3.32% | [9] -1.78% | [10] 4.96% | [13] 3.45%

Cn1cc(/C=C(/SS/C(=C/c2cn(C)c3cccc(C(=O)O)c23)C(=O)O)C(=O)O)c2c(C(=O)O)cccc21
inactive: [16] 102% | [17] 92.6% | [2] 112% | [3] 115% | [4] 100% | [5] 98.2% | [7] 106% | [8] 101% | [9] 114% | [10] 98% | [11] 116% | [13] 118% | [14] 99.8% | [15] 103%

Cc1ccc(-c2nc(C#N)c(S(=O)(=O)N3CCN(S(C)(=O)=O)CC3)o2)cc1
inactive: [16] 98.8% | [1] 63.7% | [4] 55.2% | [9] 58% | [10] 57.9% | [14] 92.9% | [15] 92.5%
active: [2] -35.2% | [7] 7.57% | [8] -52.4% | [11] -71.8% | [13] -74%

CC(C)(C)c1cc(/C=C2\S/C(=N/c3ncn[nH]3)NC2=O)cc(C(C)(C)C)c1O
active: [2] -17.5% | [4] -25.2% | [9] -2.05% | [12] 8.22% | [13] 7.92%
inactive: [16] 17% | [3] 17.9% | [5] 12.3% | [7] 11% | [8] 10.3% | [10] 11.9% | [11] 15.1% | [14] 14.5% | [15] 20.2%

O=C(Nc1ccc(OCc2ccc(F)cc2)cc1)Nc1ccc(Cl)c(C(F)(F)F)c1
active: [17] -20.8% | [2] -24.3% | [4] -81.4% | [6] 7.5% | [8] 6.12% | [9] -15.9% | [10] -12.4% | [13] 4.96% | [14] 1.98%
inactive: [16] 21.9% | [18] 19% | [11] 22.3% | [15] 11.1%

O=C(CSc1nc2ccccc2c(=O)n1-c1ccc(Cl)cc1)Nc1ccc(-c2nc3ccccc3[nH]2)cc1
inactive: [16] 37.5% | [4] 47.7% | [5] 27.4% | [9] 35.6% | [15] 17%
active: [2] -35.1% | [8] -68.5% | [10] -16% | [11] 7.92% | [13] -84.3% | [14] 4.31%

O=[N+]([O-])c1cccc(-c2nnc3c(/C=C/c4ccccc4O)nc4ccccc4n23)c1
inactive: [1] 51.2% | [2] 52.6% | [3] 29.8% | [4] 19.6% | [5] 54.2% | [7] 47.5% | [18] 68.4% | [8] 26.3% | [9] 62.6% | [10] 40.7% | [11] 41.7% | [13] 56.4% | [14] 53.8% | [15] 37.5%
